From PubChem
HPGD block = blocks human HPGD enzyme activity; Potency, µM, hits mostly inhibitors; P15428; purified HPGD, NADH fluorescence kinetic, PGE2 substrate; 150,000 compounds, 4.3% hits; AID 894; active = well fitted inhibition curve with a large enough effect, not every such curve was filed as active; inconclusive = small, poorly fitted or top-dose-only effect, or another doubt; inactive = no such curve, though single readings can be large or run the other way
Target sequence (P15428 whole entry, looked up): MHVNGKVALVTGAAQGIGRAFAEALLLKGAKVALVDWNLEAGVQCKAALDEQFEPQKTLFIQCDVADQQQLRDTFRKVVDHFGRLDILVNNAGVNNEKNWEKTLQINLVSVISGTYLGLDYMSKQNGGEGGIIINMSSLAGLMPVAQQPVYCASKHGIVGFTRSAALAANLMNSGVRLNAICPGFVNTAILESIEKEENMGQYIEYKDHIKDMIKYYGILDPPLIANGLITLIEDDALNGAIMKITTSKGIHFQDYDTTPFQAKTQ
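20 nM HPGD preincubated 15 min at room temperature with compound in 50 mM Tris-HCl pH 8, 0.01% Tween 20. Started with 1 mM NAD+ and 30 uM prostaglandin E2; NADH fluorescence (360/450 nm) read 5 times over 30-s intervals, last minus first.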
Luc counter = counter-screen: inhibitors of Kinase-Glo firefly luciferase; Q27757; Kinase-Glo luciferase, ATP luminescence, 8 min; Potency, µM (doses to about 38.3 µM), usual class: inhibitors; 200,000 compounds, 0.28% hits; AID 1379; also: nearly all actives have a fitted effect of over 60% in size
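Compound is pinned into ATP-containing buffer (10 uM ATP, imidazole pH 7.2, 7 mM MgCl2). Kinase-Glo luciferase reagent is then added. Light output is recorded following an 8-min room-temperature incubation.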
LMNA splice mod = LMNA splicing modulation. AID 1487. Potency, µM (highest dose often 46.1 µM), hits mostly inhibitors. 200,000 compounds, 0.01% hits. HeLa LMNA splicing GFP/RFP minigene ratio, 48 h; active = well fitted inhibition curve with a large enough effect in the signal ratio, with a control signal flat, not every such curve was filed as active; inconclusive = small, poorly fitted or top-dose-only effect, or effect the other way, or a change in a side signal; the % refers to the signal ratio
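S3 HeLa cells stably expressing lamin A-EGFP splicing minigene plus DsRed2, 600 cells/well, 48 h compound exposure at 37C. Laser-scanning cytometry; analysed as GFP (500-530 nm)/RFP (575-640 nm) total intensity ratio; 0.5% DMSO vehicle.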
ALDH1A1 inh = inhibitors of human aldehyde dehydrogenase 1A1. Purified ALDH1A1, NADH fluorescence, propionaldehyde substrate. Potency, µM (highest dose often 75.3 µM), usual class: inhibitors. 220,000 compounds, 7.3% hits. AID 1030; active = well fitted inhibition curve with a large enough effect, not every such curve was filed as active; inconclusive = small, poorly fitted or top-dose-only effect, or another doubt; inactive = no such curve, though single readings can be large or run the other way
IMPase Li inh = cell-permeable IMPase inhibitors with lithium potentiation; 210,000 compounds, 0.35% hits; Potency, µM (titrated, usually from 59.4 µM), usual class: inhibitors; CHO-M1 cells, IP1 TR-FRET (IP-One), carbachol + lithium;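 also: IP1 builds up when IMPase is blocked and the TR-FRET signal falls; nearly all actives have a fitted effect of over 50% in size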
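Test compounds were applied to CHO-M1 cells previously cultured for 16–30 h at 2000 per well. A small lithium amount accompanied them; after 30 min at 37C, IP1 was quantified by TR-FRET.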
Hits are given with their value; . = inactive; ? = inconclusive; / = no result given; ! = repeats disagree; [ ] = another dose, or the depositor's remark. Only some compounds are listed: those with a hit (about 9% of all), similar ones and a draw of the others. Unless noted, calls follow the shape of the dose curve; as a rule, active = well fitted curve in the direction sought with a large enough effect; inconclusive = small, poorly fitted or top-dose-only effect, or another doubt; inactive = no such curve, though single readings can be large; an effect the other way counts as inactive or inconclusive.

SMILES	HPGD block	Luc counter	LMNA splice mod	ALDH1A1 inh	IMPase Li inh
O=C1CC(Sc2ncccn2)C(=O)N1c1ccccc1 (stereo not drawn)	.	.	.	22µM	.
CC(C)(C)C(=O)NC(=S)Nc1cc(C(F)(F)F)ccc1N1CCOCC1	.	.	.	19µM	.
COc1ccc(S(=O)(=O)N2c3ccc(Cl)cc3[C@](O)(c3ccccc3Cl)[C@@H]2C(=O)N2CCC[C@H]2C(N)=O)cc1OC	.	.	/	.	.
N#Cc1ccc(NC(=S)NC(=O)CCc2ccc(S(=O)(=O)N3CCOCC3)cc2)cc1	/	.	/	16µM	.
Cc1oc2ncn(C)c(=O)c2c1C(=O)N(C)c1ccccc1F	/	/	.	/	/
S=C(NCc1ccco1)Nc1cccc(Cl)c1	11µM	.	?	?	.
CC1(C)CC(=O)C(N=Nc2cc(C(F)(F)F)ccc2Cl)=C(O)C1	/	.	.	1.41µM	.
COc1ccc(N=C2NN=C(c3c(C)[nH]c4ccccc34)CS2)cc1	.	.	?	14.1µM	.
CCN(C(=O)COc1ncnc2sccc12)c1ccccc1	/	.	/	.	.
COc1ccc(C(C(=O)NC(C)(C)C)N(C(=O)CNC(=O)c2cccs2)c2ccc(C(C)C)cc2)cc1OC (stereo not drawn)	.	.	.	.	.
CN(Cc1ccco1)c1nc(-c2cccnc2)nc2ccccc12	/	/	?	31.6µM	.
c1ccc2c[n+](CCCC[n+]3ccc4ccccc4c3)ccc2c1	.	.[7.66 µM]	/	.[13.5 µM]	.
N#CC1=C(c2ccc(-c3ccccc3)cc2)COC1=O	/	.	/	?	.
CCCS(=O)(=O)N1CCC(C(=O)NC2CCCCC2C)CC1 (stereo not drawn)	/	/	.	10µM	/
CC1(C(=O)O)C=CCN1C(=O)c1ccccc1 (stereo not drawn)	.	.	.	.	.
O=C(c1cccc(F)c1)N1CCC2(CC1)CCN(c1ccccn1)CC2	?	.	/	?	.
Cc1cc2c(cc(C(=O)OCC(=O)NCc3ccco3)n2C)s1	14µM	.	?	.	.
NS(=O)(=O)c1ccc(NC(=S)NCc2ccccc2)cc1	20µM	.	.	20µM	.
Cn1c(SCC(=O)Nc2ccc3nc(SCC(=O)NC4CC4)sc3c2)nnc1-c1ccccc1	3.5µM	.	.	10µM	.
Clc1ccc(OCc2cnc(Cl)s2)cc1	.	.	.	.	.
CC1CCCC(NC(=O)CNC(=S)N(Cc2ccccc2)Cc2cccs2)C1C (stereo not drawn)	/	.	.[9.22 µM]	12.6µM	.
CCNc1ncc2nc(CCc3ccccc3)c(=O)n(C)c2n1	?	.	/	?	.
O=C(Oc1cccc(Nc2ncnc3ccccc23)c1)c1ccccc1Cl	?	.	?	.	.
Cc1cccc(-c2n[nH]c(=S)n2C)c1	/	.	.[9.22 µM]	.	.
C[C@H](N)c1nnc(SCc2c(Cl)cccc2Cl)o1	31.6µM	.	.	.	.
SMILES	HPGD block	Luc counter	LMNA splice mod	ALDH1A1 inh	IMPase Li inh
O=C(Cc1ccccc1)NCc1ccc2c(c1)OCO2	31.6µM	.	.	.	.
CCOC(=O)N1CCN(C(=O)c2ccc3nc(N4CCC(C)CC4)sc3c2)CC1	?	.	.	?	.
CCC(CO)NC(=O)c1ccc(-c2nn(C)c(=O)c3ccccc23)cc1 (stereo not drawn)	31.6µM	.	.	.	.
O=C(NC(=S)N1CCN(c2ccccn2)CC1)c1ccco1	/	.	/	11.2µM	.
C/C(Cn1cnc([N+](=O)[O-])n1)=N/NC(=O)COc1ccccc1Cl	.	.	.	14µM	.
Brc1cccc(-c2nnc3n2CCCCC3)c1	6.3µM	.	.	.	.
CCCOc1ccc(OC(=O)c2c(-c3ccccc3Cl)noc2C)cc1	/	/	.	/	/
CC1CCCCN1C(=O)c1cnn2c(C(F)(F)F)cc(-c3ccco3)nc12 (stereo not drawn)	7.1µM	.	.	.	.
O=C(/C=C/c1c(Cl)cccc1Cl)NCCc1ccccc1	.	.	.	.	.
COc1ccc(S(=O)(=O)N2CCN(CC(=O)Nc3ccc(C)c(F)c3)CC2)cc1	.	.	.	10µM	.
CC(C)CC(C(=O)NC1CCCC1)N(Cc1cccs1)C(=O)c1snc(C(N)=O)c1N (stereo not drawn)	?	.	.	.	.
O=C(CSc1cn(Cc2ccccc2)c2ccccc12)Nc1nccs1	.	.	.	14µM	.
CCOC(=O)Cc1nc(-c2ccc(Cl)cc2)n[nH]1	/	.	/	.	.
O=C(CNC(=S)NC(=O)c1ccc(Br)o1)c1ccccc1	.	.	?	.	.
O=C(Nc1cccnc1Cl)c1noc2c1CCc1ccccc1-2	/	.	/	.	.
CCSCc1nnc(SCC(=O)Nc2cccc(C(C)=O)c2)n1C	/	.	.	.	.
N#CC1=C(N)Oc2n[nH]c(-c3ccncc3)c2C1c1ccsc1 (stereo not drawn)	22.4µM	.	.	.	.
